# Assay outcomes: PubChem, National Center for Advancing Translational Sciences (NCATS)
# This is a sample that favours compounds with a hit; in the whole collection about 19% have one here.
# DT40 TDP1 no CPT: qHTS for Inhibitors of human tyrosyl-DNA phosphodiesterase 1 (TDP1): qHTS in cells in absence of CPT. DT40 Tdp1-/- hTDP1 cells, no CPT, ATP luminescence, 48 h. Potency, µM (series often up to 46.2 µM), most hits filed as inhibitors. 15% of 420,000 active. AID 686978, 2013; also: nearly all actives have a fitted effect of over 55% in size
#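 Growth of hTDP1-complemented DT40 Tdp1-knockout cells is measured by ATP luminescence after at least 48 hr compound exposure at 37 °C, with DMSO substituting for the 20 nM CPT used in the parallel screen.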
# HT1080-NT tox: kills 2HG-producing HT-1080-NT fibrosarcoma cells | AID 686970 | Potency, µM (doses to about 46.1 µM), usual class: cytotoxic | HT-1080-NT fibrosarcoma viability, CellTiter-Glo ATP luminescence, 48 h | 1.6% of 360,000 active;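 also: NT is the 2HG producing partner of a matched IDH1 knockdown line; nearly all actives have a fitted effect of over 55% in size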
#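 A 48-hour cytotoxicity screen used HT-1080-NT cells plated 2 hours before compound delivery. ATP-based CellTiter-Glo luminescence measured viability, normalized to DMSO and no-cell controls.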
# TDP1 cell CPT: growth inhibition of DT40 Tdp1-/-;hTDP1 cells with camptothecin (screen for TDP1 inhibitors). chicken DT40 Tdp1-/-;hTDP1 cells + 20 nM CPT, ATP luminescence, 48 h. Potency, µM (top dose mostly 46.2 µM), actives largely listed as inhibitors. 12% of 420,000 active. AID 686979; also: nearly all actives have a fitted effect of over 55% in size
#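 Chicken DT40 Tdp1-/- cells complemented with human TDP1, 400 cells/well, exposed to compounds plus 20 nM camptothecin for at least 48 h at 37 C; viability read as ATP content by CellTiter-Glo luminescence.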
# ELG1 repair inh: inhibitors of ELG1-dependent DNA repair in HEK293T cells; HEK293T ELG1-luciferase reporter, luminescence, 16 h; DNA damage induced by 5-fluorouridine; Potency, µM (titrated, usually from 46.1 µM), hits mostly inhibitors; 2.3% of 330,000 active; also: nearly all actives have a fitted effect of over 55% in size
#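 5-Fluorouridine DNA damage + compound/DMSO, 2,000 cells/well, 16 h, 37 °C/5% CO2. ONE-Glo, 30 min RT, luminescence. Readout = decrease in reporter signal.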
# HT1080 IDH1KD tx: HT-1080 IDH1 knockdown cell toxicity (counter line) | HT-1080 IDH1 knockdown viability, ATP luminescence, 48 h | Potency, µM (doses to about 46.1 µM), actives largely listed as cytotoxic | 2% of 360,000 active | AID 686971
#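 Assay cells: HT-1080 with IDH1 knockdown, 750 per well, RPMI/5% FBS. Exposure: 48 h at 37 °C following 2 h pre-incubation. Read: CellTiter-Glo luminescence; fitted concentration-response, curve class assigned.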
# IL1B secr inh: inhibitors of inflammasome signaling (IL-1 beta secretion). AID 743279. activity change, % at 57.5 µM. 4.7% of 360,000 active. THP-1 LPS/ATP IL-1B secretion, AlphaLISA, 16 h; stronger effect = lower value; in the data active = activity change below about -50%; inconclusive = mostly about -30% to -49%
#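 THP-1 cells pretreated 1 hr with compounds (up to 57.5 uM final), then stimulated with LPS (250 ng/mL final) plus ATP (1.25 mM final); secreted IL-1B measured by AlphaLISA after 16 hr, decreased signal indicating inhibition.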
# Hits are given with their value; . = inactive; ? = inconclusive; / = no result shown. Unless noted, calls follow the shape of the dose curve; as a rule, active = well fitted curve in the direction sought with a large enough effect; inconclusive = small, poorly fitted or top-dose-only effect, or another doubt; inactive = no such curve, though single readings can be large; an effect the other way counts as inactive or inconclusive.
SMILES,DT40 TDP1 no CPT,HT1080-NT tox,TDP1 cell CPT,ELG1 repair inh,HT1080 IDH1KD tx,IL1B secr inh
CN1/C(=C\C(=O)COC(=O)c2nccnc2N)C(C)(C)c2ccccc21,?,.,?,.,.,.
CN(C)c1ncc2nc(-c3ccc(Cl)cc3)c(=O)n(Cc3cccs3)c2n1,.,/,.,/,/,/
Cc1ccc(S(=O)(=O)N2CCc3c2cc([N+](=O)[O-])cc3[N+](=O)[O-])cc1,.,.,?,.,.,?
COc1cccc(Nc2nc(N)nc(C(F)(F)F)n2)c1,.,.,.,?,?,.
CCCc1cc2c(OC(=O)CC)c(-c3ccc(C(=O)OCC)o3)c(=O)oc2cc1OC,?,.,?,.,.,.
CC(c1ccco1)N(C(=O)C12CC3CC(CC(C3)C1)C2)c1ccccn1 (stereo not given),?,.,20.6µM,.,.,.
CCc1nc(OCC(=O)c2ccccc2)c(C#N)c2c1COC(C)(C)C2,18.4µM,.,?,?,.,.
Cc1ccc(-c2cc(C(=O)NCCCN3CCOCC3)c3ccc(Cl)c(C)c3n2)cc1,?,.,?,.,.,-64
O=C(CSC1=NCCN1)Nc1cccc(C(F)(F)F)c1,?,.,21µM,.,26µM,-99
COc1cc(OC)c(NC(=O)c2c(N3CCCC3=O)c3cc(C)ccc3n2C)cc1Cl,.,/,.,/,/,/
CCN1C(=O)[C@H]2[C@@H](c3ccc(-c4ccc(OC)cc4)c(OC)c3)N[C@@](Cc3ccccc3)(C(=O)OC)[C@H]2C1=O,?,.,?,.,.,.
CCN(CC)C(=O)c1sc2c(c1C)c(=O)n(-c1ccc(Cl)c(Cl)c1)c(=O)n2Cc1cc(=O)n2c(C)cccc2n1,.,/,.,/,/,/
Nc1c(CC(=O)O)cccc1C(=O)c1ccc(Br)cc1,.,/,.,/,/,/
Cc1ccc(Cl)cc1-n1c(=O)c2sc3ccccc3c2n(Cc2ccccc2)c1=O,5.8µM,/,23.1µM,/,/,/
CCn1c2ccccc2c2cc(NC(=O)c3cc(OC)cc(OC)c3)ccc21,0.73µM,1.3µM,1µM,?,1.5µM,.
O=C(OCc1ccc(Br)cc1)c1cc([N+](=O)[O-])ccc1N1CCOCC1,0.461µM,?,0.731µM,/,2.59µM,.
CCOc1ccc(OCC)c(Nc2cc(C)nc3ncnn23)c1,.,.,.,?,.,.
O=C(N/N=C/C(Br)=C/c1ccccc1)c1cnccn1,2.31µM,?,1.64µM,.,?,-98.9
O=C(C[C@H]1C[C@H](C(=O)N2CCOCC2)[C@@]2(CCC3CCCC3)c3[nH]c4cc(-c5ccco5)ccc4c3CCN2C1=O)NCCC1=CCCCC1,21µM,.,?,.,.,?
C[C@H](O)C#Cc1ccc2c(c1)O[C@@H](CN(C)Cc1ccc(-c3ccccc3)cc1)[C@H](C)CN([C@@H](C)CO)S2(=O)=O,3.66µM,?,2.91µM,/,20.6µM,?
NC(c1csc(Nc2ccccn2)n1)c1ccccc1Cl (stereo not given),?,.,?,/,.,.
COc1cc(C(=O)NC(=S)N(C)Cc2ccccc2)cc(OC)c1OC,8.2µM,.,21µM,?,.,.
Cc1cccc(C(=O)NCCc2nc3ccccc3n2Cc2ccc(Cl)cc2)c1,?,/,21µM,/,/,/
OCC1(Cc2ccccc2)CCN(Cc2cnn(-c3ccccc3F)c2)CC1,.,.,.,.,.,?
Cc1ccc2c(c1)C(=O)C(=O)N2Cc1ccc(F)cc1,0.92µM,.,0.731µM,?,.,.
SMILES,DT40 TDP1 no CPT,HT1080-NT tox,TDP1 cell CPT,ELG1 repair inh,HT1080 IDH1KD tx,IL1B secr inh
OCCN1CCN(c2nc(-c3ccccc3)c3cc(Br)ccc3n2)CC1,9.2µM,?,?,?,23µM,-79
CCOc1ccc2oc(C(=O)NNC(=O)c3csc(N4CCOCC4)n3)c(C)c2c1,.,.,.,.,.,.
Cc1c(C(=O)O)oc2c1-c1nn(Cc3ccc(Cl)cc3)cc1CC2,.,/,.,/,/,/
CCc1nn(CCCC(=O)NCc2cc(Br)ccc2OC)c(=O)c2cc3occc3n12,?,.,?,?,.,-56
CCn1nc(C(=O)NNS(=O)(=O)c2ccc(C)cc2)c2ccccc2c1=O,.,.,.,.,.,.
CS(=O)(=O)Oc1ccc2c(c1)O/C(=C\C=C\c1ccccc1)C2=O,?,.,?,.,.,.
Cc1cccc(OCC(=O)Nc2nc3ccc([N+](=O)[O-])cc3s2)c1C,?,.,26µM,.,.,.
O=C(C1CC1)N1N=C(c2ccncc2)CC1(O)C(F)(F)F (stereo not given),.,.,.,.,.,.
COCCN(CCOC)Cc1cc(=O)oc2ccc3ccccc3c12,18µM,.,?,/,.,.
O=C(NC(c1ccc(Cl)cc1)c1cnccn1)C1CCN(Cc2ccccc2)CC1 (stereo not given),?,.,?,/,.,.
CCN1CCOC(=O)C1CC(=O)Nc1cccc(OC)c1 (stereo not given),21µM,/,5.2µM,/,/,/
Cc1ccc(Cn2c(=O)n(CCc3ccc(Cl)cc3)c(=O)c3ccccc32)cc1,.,/,.,/,/,/
O=[N+]([O-])c1cccc(/C=C/c2ccncc2)c1,.,.,.,?,.,?
C=CCC1C=C(Cc2ccccc2)CC(CC=C)N1 (stereo not given),23.1µM,.,18.4µM,.,.,.
CC(=O)NCCNC(=O)CCCc1nnc2n(CCC(C)C)c(=O)c3sccc3n12,.,/,.,/,/,/
CC(=O)C12CCCCC1CC1[C@@H]3CC(C)C4=CC(=O)CC[C@]4(C)C3CC[C@@]12C (stereo not given in full),15µM,.,?,.,?,.
Cc1ccc(Sc2ccc(NC(=O)CCl)cc2)c(C)c1,18µM,.,15µM,?,.,-67
O=[N+]([O-])c1ccc(N=Nc2c(Cl)cc(O)cc2Cl)cc1,4.6µM,6.5µM,4.1µM,?,8.2µM,?
O=C(CC(C(=O)O)P(=O)(c1ccccc1)c1ccccc1)c1ccccc1 (stereo not given),.,.,.,.,.,-50.2
Cc1ncc([N+](=O)[O-])n1CC(=O)Nc1cccc(C(F)(F)F)c1,?,.,.,.,.,.
c1ccc2c(CCc3ccncc3)cccc2c1,.,.,.,/,.,-88.1
Cc1ccc(Cn2cc(CCC(=O)NCC(C)c3ccccc3)c3ccccc32)cc1 (stereo not given),16µM,/,?,/,/,/
CCn1c(/C=C2/C(=O)N(C)c3ccccc32)nc2ccccc2c1=O,16µM,.,?,.,.,.
